According to PubChem BioAssay (NCI):
This is part of a sample that, as a whole, favours compounds with a hit. Of some 83,000 tested, about 20% had one in any assay.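 Interpretation: 100, growth as untreated; towards 0, rising growth inhibition; 0, no net growth; 0 to -100, cell death. Compounds scoring below 10 were considered active.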 The source made the active and inactive calls.

These molecules were tested on UO-31 renal (assay: NCI-60 one-dose screen, 48 h (100 = growth as untreated, 0 = no growth, -100 = all killed)). Conditions: 10 µM unless noted.
Method: Growth inhibition of the UO-31 human tumor cell line is measured as a screen for anti-cancer activity. Cells are grown in 96 well plates and exposed to the test compound for 48 hours. Compounds are tested at a single concentration, which is 10^-5 M for most compounds. The reported endpoint is percent growth (GI% or GIPRCNT), where numbers from 0 - 100% represent growth inhibition, and numbers from -100% - 0 represent cell death. For example, a value of 40 represents 60% growth inhibition. A value of 0 means no net growth occurred over the course of the experiment. A value of -40 indicates 40% of cells at the beginning of the experiment died by the end of the experiment. A value of -100 means all cells are dead at the end of the experiment.
NCI-60 Human Tumor Cell Lines Screen was performed using the standard one-dose NCI protocol, which is described in more detail at https://dtp.cancer.gov/discovery_development/nci-60/default.htm.
Compounds with GIPRCNT values below 10 were considered active. Activity score was based on GIPRCNT using the following formula: […]
Score is 0 for GIPRCNT values of 100 or above, 50 for GIPRCNT values of 0, and 100 for GIPRCNT values of -100.

Row | SMILES | growth
1 | CCCSc1nc(Nc2ccc(/C(C)=N\NC(N)=S)cc2)c(C#N)c(-c2ccc(OC)cc2)n1 | 28.3% (inactive)
2 | O=C(c1ccc(O)cc1)C1[C@H](c2ccc(Cl)cc2)[C@@H](c2ccccc2)NC12C(=O)Nc1ccc(Cl)cc12 (stereo not given in full) | 35.4% (inactive)
3 | CN1C(=S)N(C)C2C1NN=C1SC(c3ccccc3)=CC(=O)N12 (stereo not given) | 88.3% (inactive)
4 | COc1ccc(NC2=CC(=O)C(C)=C(C)C2=O)cc1 | 81.2% (inactive)
5 | Cn1cc(-c2cc(N)n3nc(-c4cn(C)c5ccc(F)cc45)cc3n2)c2cc(F)ccc21 | 21.2% (inactive)
6 | Clc1ccc2c(NCCCn3ccnc3)c3oc4ccccc4c3nc2c1 | 36.2% (inactive)
7 | CCN1C(=S)N(CC)C2C1NN=C1SC(c3ccccc3)=CC(=O)N12 (stereo not given) | 113% (inactive)
8 | C#Cc1nc(C2=C(C)/C(=N/OCc3ccccc3)CC2)cs1 | -93.8% (active)
9 | [Cl][Ru].c1ccc(-c2cccc(-c3ccccn3)n2)nc1.c1ccc(-c2ccnc3c2ccc2c(-c4ccccc4)ccnc23)cc1 | 79.6% (inactive)
10 | CS(=O)(=O)c1ccc(-c2nc3ccccn3c2/C=N/Nc2nc(-c3ccc(Br)cc3)cs2)cc1 | 84.8% (inactive)
11 | Cc1nc2cnc(N)c(C#Cc3cncc(C(=O)Nc4ccc(Cl)c(C(F)(F)F)c4)c3)c2nc1C | 19.9% (inactive)
12 | COc1cc(/C=C/C(=O)c2ccc(C(F)(F)F)cc2)ccc1Oc1nc(NCCO)nc(N2CCOCC2)n1 | 70.5% (inactive)
13 | COC(=O)C(Cc1ccccc1)NS(=O)(=O)/N=C1\NC(=O)NC1=C(Cl)Cl (stereo not given) | 81.3% (inactive)
14 | Nc1cc(-c2c[nH]c3ccccc23)nc2cc(-c3c[nH]c4ccccc34)nn12 | 44.2% (inactive)
15 | Cn1c(SCC(=O)c2cccs2)nc2ccccc2c1=O | 84.5% (inactive)
16 | NS(=O)(=O)c1ccc(Nc2nc(Nc3ccccc3)nc(-n3nc(-c4ccccc4)cc3-c3ccccc3)n2)cc1 | 29.1% (inactive)
17 | CC1=C(C)C(=O)C(Nc2ccccc2)=C(Cl)C1=O | 98.8% (inactive)
18 | COC1CCN(Cc2ccc3c(NNC(=O)c4cnccn4)nc4cc(F)ccc4n23)C1 (stereo not given) | 18.6% (inactive)
19 | O=C1Nc2cc(Cl)ccc2/C1=C\c1ccc(OCc2ccc(Br)cc2F)cc1 | -68.7% (active)
20 | COc1cc(/C=C/C(=O)c2ccccc2)ccc1Oc1nc(NCCO)nc(N2CCOCC2)n1 | 80.8% (inactive)

Row | SMILES | growth
21 | CN1CCN(Cc2ccc(NC(=O)c3cncc(C#Cc4cnc5[nH]ncc5c4)c3)cc2C(F)(F)F)CC1 | 2.97% (active)
22 | CSCCC(C(=O)O)N1C(=O)/C(=C/c2ccc(O)c(O)c2)SC1=S (stereo not given) | 89.3% (inactive)
23 | O=C(N/N=C/c1ccco1)c1[nH]c2ccc(Br)cc2c1-c1ccccc1 | 38.6% (inactive)
24 | NS(=O)(=O)c1cccc(Nc2nc(SCC(=O)c3ccc([N+](=O)[O-])cc3)nc3ccccc23)c1 | 40.5% (inactive)
25 | COc1ccc(/C=N/NC(=O)c2[nH]c3ccc(Br)cc3c2-c2ccccc2)o1 | 46.1% (inactive)
26 | CC(=NNc1ncnc2ccccc12)c1ccc(S(C)(=O)=O)cc1 | 73.1% (inactive)
27 | COc1ccc(-c2csc(N/N=C/c3c(-c4ccc(S(C)(=O)=O)cc4)nc4ccccn34)n2)cc1 | 87% (inactive)
28 | O=C(Nc1nc2ccc(O)cc2s1)c1cccc(C(F)(F)F)c1 | 33.4% (inactive)
29 | CN(C)CCCOc1c2ccc(Cl)cc2nc2c1oc1ccc(Cl)cc12 | 2.96% (active)
30 | c1ccc2c(NCCCn3ccnc3)c3oc4ccccc4c3nc2c1 | 0.573% (active)
31 | CS(=O)(=O)Nc1ccc(-c2nn(-c3ccc(S(C)(=O)=O)cc3)cc2/C=C/C(=O)c2ccc(NC(=O)CO[N+](=O)[O-])cc2)cc1 | 93.9% (inactive)
32 | COc1ccc(C(=O)c2cc(C(=O)/C=C/c3c(Cl)cccc3Cl)c3cc(C)ccn23)cc1 | 96.6% (inactive)
33 | CC(C)NC(=O)c1cc(-c2ccc(NC(=O)Nc3ccc(N4CCOCC4)c(C(F)(F)F)c3)cc2)nc2cccnc12 | 48.2% (inactive)
34 | COc1ccc(-c2nc3ccc(-c4nnc(SCC(=O)Nc5ccc(C(=O)/C=C/c6ccccc6)cc5)o4)cc3[nH]2)cc1OC | 88.5% (inactive)
35 | COc1ccccc1/C=C/C=N/NC1=NC2C(S1)N(C)C(=O)N2C (stereo not given) | 49% (inactive)
36 | C=CCSc1ccc2c(c1)C(N1CCNCC1)=Nc1ccccc1O2 | 62.1% [8.25 µM] (inactive)
37 | CCN1C(=S)N(CC)C2C1N=C(SC)N2/N=C/C=C/c1ccccc1[N+](=O)[O-] (stereo not given) | 94.8% (inactive)
38 | CN1C(=O)N(c2ccccc2)C2N=C(N/N=C/c3ccccc3)SC21 (stereo not given) | 47.4% (inactive)
39 | CC(C)(C)Nc1nc2c(OCCc3ccccc3)cccn2c1-c1cccc(F)c1 | -11% (active)
40 | O=C(N/N=C/c1ccc(Br)s1)c1[nH]c2ccc(Br)cc2c1-c1ccccc1 | 48.6% (inactive)
